# The campaign covered roughly 340,000 compounds. About 1,000 (0.29%) were called active.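 Rule for the calls: active = mean replicate activation score at least 90 and every replicate individually at or above 90; inconclusive = only one of the two criteria met; inactive = neither criterion met.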 For the sample, actives were picked, then their nearest neighbours and some compounds at random.
# Assay: compounds raising miR-122 luciferase sensor output – cell-based, single point, plate reader, miR-122 inhibitor project, primary screen (AID 602342);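 note: higher luciferase means less miR-122 activity so hits act as miR-122 inhibitors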
# Conditions: Huh7 miR-122 Renilla luciferase sensor, 48 h, active compounds read high; at 12.5 µM unless noted
row,SMILES,activation (reporter increase)
1,C[C@]12CC[C@H](O)C[C@H]1CC[C@@H]1C2CC[C@]2(C)[C@@H](C3=CC(=O)OC3)[C@@H](O)C[C@]12O (stereo not given in full),339% (active)
2,C[C@]12CCC3C(CC[C@H]4C[C@@H](O)CC[C@]34C)C1C[C@@H](O)[C@H]2O (stereo not given in full),-6.69% (inactive)
3,COc1ccc(-n2nnnc2C(c2cccc3ccccc23)N2CCC(n3c(=O)[nH]c4ccccc43)CC2)cc1 (stereo not given),-6.36% (inactive)
4,C[C@]12CCC3C(CC[C@H]4C[C@@H](O)CC[C@]34C)C1CC[C@@H]2O (stereo not given in full),-9.92% (inactive)
5,COC(=O)[C@H]1[C@H](CO)[C@H]2Cn3c(ccc(-c4ccccc4F)c3=O)[C@@H]1N2C(=O)C1CCC1,3% [at 16.7 µM] (inactive)
